# Experimental data published in paper PMC7862700, “An all-to-all approach to the identification of sequence-specific readers for epigenetic DNA modifications on cytosine”.
# Key:
# Experiment in all cases: DAPPL (digital affinity profiling via proximity ligation, sequencing); 10 mM Tris-HCl pH 7.5, 50 mM NaCl, 1 mM DTT, 4% glycerol, room temperature, 30 min; GST-TFs on glutathione beads, 16-mer random dsDNA library, 0.1% formaldehyde crosslink after washing; high values mean tight binding
# FLI1 = target: T1, FLI1 (Homo sapiens, UniProt Q01543 1-452); settings: protein: recombinant; tags: N-terminal GST; dsDNA, one strand shown
# T1 sequence: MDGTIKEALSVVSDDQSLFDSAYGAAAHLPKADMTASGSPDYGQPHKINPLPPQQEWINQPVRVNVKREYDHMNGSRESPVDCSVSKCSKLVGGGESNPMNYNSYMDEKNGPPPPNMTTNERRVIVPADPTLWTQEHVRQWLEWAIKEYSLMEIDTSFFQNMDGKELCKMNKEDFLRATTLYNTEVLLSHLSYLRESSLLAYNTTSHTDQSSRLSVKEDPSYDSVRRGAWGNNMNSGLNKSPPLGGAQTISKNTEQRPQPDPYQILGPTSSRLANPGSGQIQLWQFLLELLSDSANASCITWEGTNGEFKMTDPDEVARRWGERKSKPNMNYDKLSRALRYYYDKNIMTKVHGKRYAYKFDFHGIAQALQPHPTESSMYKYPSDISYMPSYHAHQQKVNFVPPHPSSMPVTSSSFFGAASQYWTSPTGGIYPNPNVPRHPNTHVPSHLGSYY
# Procedure, shortened: (§1)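 The binding signal reported is, for every hexamer, its read frequency for a factor over its read frequency for the tag-only sample. Reads came from pools of yeast-expressed, GST-fused human transcription factors on glutathione beads, barcoded with DNA and mixed with that sample, which were incubated with 200 nmole of a random double-stranded 16-mer DNA library in Tris/NaCl/DTT/glycerol buffer at room temperature for 30 min. After washing, the pools were crosslinked with 0.1% formaldehyde, proximity-ligated with BsaI/T4 ligase for 1 h at 37 °C, PCR-amplified and sequenced on an Illumina NextSeq500.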
# ELK1 = target: T2, ELK1 (Homo sapiens, UniProt P19419 1-428); settings: protein: recombinant; tags: N-terminal GST; dsDNA, one strand shown
# T2 sequence: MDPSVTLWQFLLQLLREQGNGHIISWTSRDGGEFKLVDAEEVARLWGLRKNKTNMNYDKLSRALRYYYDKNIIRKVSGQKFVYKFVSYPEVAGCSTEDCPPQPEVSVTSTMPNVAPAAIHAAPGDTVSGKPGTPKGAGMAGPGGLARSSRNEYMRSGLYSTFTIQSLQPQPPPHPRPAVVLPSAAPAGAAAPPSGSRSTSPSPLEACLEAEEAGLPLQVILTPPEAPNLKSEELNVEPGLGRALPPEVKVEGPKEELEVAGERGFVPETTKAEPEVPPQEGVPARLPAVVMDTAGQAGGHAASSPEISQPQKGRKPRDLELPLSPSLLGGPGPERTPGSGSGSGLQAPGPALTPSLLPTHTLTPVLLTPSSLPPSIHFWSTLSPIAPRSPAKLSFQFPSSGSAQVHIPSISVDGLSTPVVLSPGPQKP
# Procedure, shortened: as §1
# GABPA = target: T3, GABPA (Homo sapiens, UniProt Q06546 1-454); settings: protein: recombinant; tags: N-terminal GST; dsDNA, one strand shown
# T3 sequence: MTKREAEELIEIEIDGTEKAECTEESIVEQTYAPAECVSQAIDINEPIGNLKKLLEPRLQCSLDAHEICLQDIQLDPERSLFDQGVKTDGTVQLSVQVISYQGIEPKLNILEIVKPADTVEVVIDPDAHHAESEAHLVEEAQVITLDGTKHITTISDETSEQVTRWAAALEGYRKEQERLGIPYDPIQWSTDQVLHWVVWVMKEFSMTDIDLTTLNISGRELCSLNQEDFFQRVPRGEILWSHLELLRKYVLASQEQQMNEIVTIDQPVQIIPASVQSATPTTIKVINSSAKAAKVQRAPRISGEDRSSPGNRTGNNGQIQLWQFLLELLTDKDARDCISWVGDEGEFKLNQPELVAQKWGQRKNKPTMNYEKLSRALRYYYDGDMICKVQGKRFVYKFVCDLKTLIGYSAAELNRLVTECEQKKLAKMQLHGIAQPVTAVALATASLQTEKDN
# Procedure, shortened: as §1
# ERG = target: T4, ERG (Homo sapiens, UniProt P11308 1-479); settings: protein: recombinant; tags: N-terminal GST; dsDNA, one strand shown
# T4 sequence: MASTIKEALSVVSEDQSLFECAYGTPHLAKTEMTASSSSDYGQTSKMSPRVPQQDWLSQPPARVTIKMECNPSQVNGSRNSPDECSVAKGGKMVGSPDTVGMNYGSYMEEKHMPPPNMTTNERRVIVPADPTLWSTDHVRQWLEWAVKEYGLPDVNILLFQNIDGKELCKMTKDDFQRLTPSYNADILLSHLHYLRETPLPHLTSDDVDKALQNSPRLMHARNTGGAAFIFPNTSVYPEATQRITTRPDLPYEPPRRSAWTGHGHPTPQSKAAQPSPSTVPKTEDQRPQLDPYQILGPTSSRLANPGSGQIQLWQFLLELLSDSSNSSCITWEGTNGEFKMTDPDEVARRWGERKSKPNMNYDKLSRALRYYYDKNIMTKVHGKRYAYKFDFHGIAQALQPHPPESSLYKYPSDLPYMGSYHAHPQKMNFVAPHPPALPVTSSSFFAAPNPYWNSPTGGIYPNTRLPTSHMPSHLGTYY
# Procedure, shortened: as §1
# ELF1 = ELF1 (Homo sapiens, UniProt P32519 1-619); settings: protein: recombinant; tags: N-terminal GST; dsDNA, one strand shown
# Procedure, shortened: as §1
# EHF = target: T5, EHF (Homo sapiens, UniProt Q9NZC4 1-300); settings: protein: recombinant; tags: N-terminal GST; dsDNA, one strand shown
# T5 sequence: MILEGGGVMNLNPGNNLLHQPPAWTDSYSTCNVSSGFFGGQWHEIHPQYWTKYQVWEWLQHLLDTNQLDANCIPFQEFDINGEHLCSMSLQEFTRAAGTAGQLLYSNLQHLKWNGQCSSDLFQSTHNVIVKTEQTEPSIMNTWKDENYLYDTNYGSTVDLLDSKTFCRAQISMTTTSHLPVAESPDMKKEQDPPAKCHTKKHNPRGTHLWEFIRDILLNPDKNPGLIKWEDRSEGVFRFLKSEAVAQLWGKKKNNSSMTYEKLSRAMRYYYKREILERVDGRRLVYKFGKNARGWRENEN
# Procedure, shortened: as §1
# SPI1 = SPI1 (Homo sapiens, UniProt P17947 1-270); settings: protein: recombinant; tags: N-terminal GST; dsDNA, one strand shown
# Procedure, shortened: as §1
# SPIB = SPIB (Homo sapiens, UniProt Q01892 1-262); settings: protein: recombinant; tags: N-terminal GST; dsDNA, one strand shown
# Procedure, shortened: as §1
# ELK3 = target: T6, ELK3 (Homo sapiens, UniProt P41970 1-407); settings: protein: recombinant; tags: N-terminal GST; dsDNA, one strand shown
# T6 sequence: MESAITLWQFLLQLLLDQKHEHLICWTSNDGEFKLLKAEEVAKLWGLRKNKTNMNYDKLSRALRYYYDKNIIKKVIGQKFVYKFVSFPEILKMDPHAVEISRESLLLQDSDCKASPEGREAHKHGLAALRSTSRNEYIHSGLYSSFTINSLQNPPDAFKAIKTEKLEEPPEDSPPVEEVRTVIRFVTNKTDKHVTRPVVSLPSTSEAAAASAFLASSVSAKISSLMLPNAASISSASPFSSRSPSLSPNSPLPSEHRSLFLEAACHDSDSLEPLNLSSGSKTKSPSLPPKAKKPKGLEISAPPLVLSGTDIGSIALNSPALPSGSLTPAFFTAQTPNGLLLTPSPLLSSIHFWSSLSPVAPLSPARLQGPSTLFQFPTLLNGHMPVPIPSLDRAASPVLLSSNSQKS
# Procedure, shortened: as §1
# FEV = target: T7, FEV (Homo sapiens, UniProt Q99581 1-238); settings: protein: recombinant; tags: N-terminal GST; dsDNA, one strand shown
# T7 sequence: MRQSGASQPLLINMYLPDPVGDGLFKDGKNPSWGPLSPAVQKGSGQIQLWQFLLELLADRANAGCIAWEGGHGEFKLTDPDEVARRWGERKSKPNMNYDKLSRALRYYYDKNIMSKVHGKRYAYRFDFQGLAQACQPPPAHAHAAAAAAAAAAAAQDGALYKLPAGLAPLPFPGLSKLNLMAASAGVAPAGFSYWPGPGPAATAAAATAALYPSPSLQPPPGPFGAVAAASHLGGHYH
# Procedure, shortened: as §1
# ETV5 = ETV5 (Homo sapiens, UniProt P41161 1-510); settings: protein: recombinant; tags: N-terminal GST; dsDNA, one strand shown
# Procedure, shortened: as §1
# HSF1 = HSF1 (Homo sapiens, UniProt Q00613 1-529); settings: protein: recombinant; tags: N-terminal GST; chain copies: 3; dsDNA, one strand shown
# Procedure, shortened: as §1
# ELF4 = ELF4 (Homo sapiens, UniProt Q99607 1-663); settings: protein: recombinant; tags: N-terminal GST; dsDNA, one strand shown
# Procedure, shortened: as §1
# ELK4 = target: T8, ELK4 (Homo sapiens, UniProt P28324-2 1-405); settings: protein: recombinant; tags: N-terminal GST; dsDNA, one strand shown
# T8 sequence: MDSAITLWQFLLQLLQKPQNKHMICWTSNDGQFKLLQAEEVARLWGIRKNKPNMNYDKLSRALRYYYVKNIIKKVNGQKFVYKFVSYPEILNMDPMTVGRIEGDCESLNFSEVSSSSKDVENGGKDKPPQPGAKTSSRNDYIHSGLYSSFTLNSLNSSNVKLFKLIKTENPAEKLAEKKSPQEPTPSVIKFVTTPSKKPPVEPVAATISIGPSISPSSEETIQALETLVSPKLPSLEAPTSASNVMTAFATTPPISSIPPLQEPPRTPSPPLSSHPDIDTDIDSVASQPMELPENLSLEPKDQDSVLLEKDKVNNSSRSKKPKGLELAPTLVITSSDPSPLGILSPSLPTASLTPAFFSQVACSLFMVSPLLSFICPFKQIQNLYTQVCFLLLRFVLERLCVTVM
# Procedure, shortened: as §1
# ETV2 = target: T9, ETV2 (Homo sapiens, UniProt O00321 1-342); settings: protein: recombinant; tags: N-terminal GST; dsDNA, one strand shown
# T9 sequence: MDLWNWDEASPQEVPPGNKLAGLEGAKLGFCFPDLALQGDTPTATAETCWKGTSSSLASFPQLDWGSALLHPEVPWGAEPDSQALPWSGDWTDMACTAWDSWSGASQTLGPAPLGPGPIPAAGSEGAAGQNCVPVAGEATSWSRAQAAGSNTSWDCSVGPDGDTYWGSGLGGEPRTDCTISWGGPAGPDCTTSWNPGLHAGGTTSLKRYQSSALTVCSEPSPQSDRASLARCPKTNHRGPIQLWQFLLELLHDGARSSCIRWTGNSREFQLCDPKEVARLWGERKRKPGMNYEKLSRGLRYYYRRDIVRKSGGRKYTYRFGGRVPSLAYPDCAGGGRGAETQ
# Procedure, shortened: as §1
# ELF3 = target: T10, ELF3 (Homo sapiens, UniProt P78545 1-371); settings: protein: recombinant; tags: N-terminal GST; dsDNA, one strand shown
# T10 sequence: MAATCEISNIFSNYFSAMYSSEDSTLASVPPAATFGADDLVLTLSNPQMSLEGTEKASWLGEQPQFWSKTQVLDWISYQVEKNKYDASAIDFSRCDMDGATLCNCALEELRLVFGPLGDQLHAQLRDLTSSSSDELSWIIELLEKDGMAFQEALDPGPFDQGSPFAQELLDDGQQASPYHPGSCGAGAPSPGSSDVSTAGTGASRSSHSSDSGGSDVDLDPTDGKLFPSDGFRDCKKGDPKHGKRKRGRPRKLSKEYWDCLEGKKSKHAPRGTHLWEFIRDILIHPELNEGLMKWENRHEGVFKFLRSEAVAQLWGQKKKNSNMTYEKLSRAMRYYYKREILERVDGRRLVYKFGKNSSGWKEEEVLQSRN
# Procedure, shortened: as §1
# CRX = CRX (Homo sapiens, UniProt O43186 1-299); settings: protein: recombinant; tags: N-terminal GST; dsDNA, one strand shown
# Procedure, shortened: as §1
# ETV1 = ETV1 (Homo sapiens, UniProt P50549 1-477); settings: protein: recombinant; tags: N-terminal GST; dsDNA, one strand shown
# Procedure, shortened: as §1
# SPIB, sequence (Q01892 whole entry): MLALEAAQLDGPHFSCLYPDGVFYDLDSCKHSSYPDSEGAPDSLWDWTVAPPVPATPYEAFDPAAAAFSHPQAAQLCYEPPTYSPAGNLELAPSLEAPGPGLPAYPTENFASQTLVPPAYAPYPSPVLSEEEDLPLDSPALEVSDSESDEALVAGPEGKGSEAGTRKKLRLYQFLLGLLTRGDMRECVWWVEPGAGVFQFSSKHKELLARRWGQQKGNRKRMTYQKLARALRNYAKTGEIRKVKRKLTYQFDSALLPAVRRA
# ETV1, sequence (P50549 whole entry): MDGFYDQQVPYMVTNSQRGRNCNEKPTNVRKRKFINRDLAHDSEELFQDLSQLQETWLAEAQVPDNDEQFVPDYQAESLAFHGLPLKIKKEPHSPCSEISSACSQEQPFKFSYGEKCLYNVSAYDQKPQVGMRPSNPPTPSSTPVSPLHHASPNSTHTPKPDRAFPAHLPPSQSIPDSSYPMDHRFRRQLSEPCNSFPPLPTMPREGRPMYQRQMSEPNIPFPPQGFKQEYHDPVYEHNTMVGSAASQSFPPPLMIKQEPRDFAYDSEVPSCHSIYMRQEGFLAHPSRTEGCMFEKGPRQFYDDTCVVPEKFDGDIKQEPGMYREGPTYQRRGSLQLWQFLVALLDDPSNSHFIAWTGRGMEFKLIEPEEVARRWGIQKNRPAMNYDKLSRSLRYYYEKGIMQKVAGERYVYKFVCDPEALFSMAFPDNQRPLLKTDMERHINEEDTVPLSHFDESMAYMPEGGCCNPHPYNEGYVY
# CRX, sequence (O43186 whole entry): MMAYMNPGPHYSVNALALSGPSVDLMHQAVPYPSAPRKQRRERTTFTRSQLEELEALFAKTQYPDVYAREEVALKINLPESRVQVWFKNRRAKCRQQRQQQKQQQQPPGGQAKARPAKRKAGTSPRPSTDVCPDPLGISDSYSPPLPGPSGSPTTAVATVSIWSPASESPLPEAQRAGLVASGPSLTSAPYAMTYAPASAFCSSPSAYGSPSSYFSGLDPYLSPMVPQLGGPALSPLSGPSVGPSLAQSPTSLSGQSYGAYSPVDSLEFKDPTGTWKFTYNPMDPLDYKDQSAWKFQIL
# ETV5, sequence (P41161 whole entry): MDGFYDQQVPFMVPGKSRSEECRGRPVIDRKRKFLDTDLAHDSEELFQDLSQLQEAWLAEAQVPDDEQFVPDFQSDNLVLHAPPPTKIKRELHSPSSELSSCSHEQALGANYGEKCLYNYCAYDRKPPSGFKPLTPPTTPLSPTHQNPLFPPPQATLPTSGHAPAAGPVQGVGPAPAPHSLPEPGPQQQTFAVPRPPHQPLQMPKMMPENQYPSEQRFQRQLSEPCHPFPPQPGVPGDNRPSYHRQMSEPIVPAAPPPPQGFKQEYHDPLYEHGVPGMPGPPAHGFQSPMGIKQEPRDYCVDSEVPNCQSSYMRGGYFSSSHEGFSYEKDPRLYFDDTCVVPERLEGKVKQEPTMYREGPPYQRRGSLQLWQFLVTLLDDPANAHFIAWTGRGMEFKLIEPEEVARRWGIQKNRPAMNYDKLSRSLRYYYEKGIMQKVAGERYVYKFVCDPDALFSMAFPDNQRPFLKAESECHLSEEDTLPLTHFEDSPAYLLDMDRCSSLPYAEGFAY
# ELF4, sequence (Q99607 whole entry): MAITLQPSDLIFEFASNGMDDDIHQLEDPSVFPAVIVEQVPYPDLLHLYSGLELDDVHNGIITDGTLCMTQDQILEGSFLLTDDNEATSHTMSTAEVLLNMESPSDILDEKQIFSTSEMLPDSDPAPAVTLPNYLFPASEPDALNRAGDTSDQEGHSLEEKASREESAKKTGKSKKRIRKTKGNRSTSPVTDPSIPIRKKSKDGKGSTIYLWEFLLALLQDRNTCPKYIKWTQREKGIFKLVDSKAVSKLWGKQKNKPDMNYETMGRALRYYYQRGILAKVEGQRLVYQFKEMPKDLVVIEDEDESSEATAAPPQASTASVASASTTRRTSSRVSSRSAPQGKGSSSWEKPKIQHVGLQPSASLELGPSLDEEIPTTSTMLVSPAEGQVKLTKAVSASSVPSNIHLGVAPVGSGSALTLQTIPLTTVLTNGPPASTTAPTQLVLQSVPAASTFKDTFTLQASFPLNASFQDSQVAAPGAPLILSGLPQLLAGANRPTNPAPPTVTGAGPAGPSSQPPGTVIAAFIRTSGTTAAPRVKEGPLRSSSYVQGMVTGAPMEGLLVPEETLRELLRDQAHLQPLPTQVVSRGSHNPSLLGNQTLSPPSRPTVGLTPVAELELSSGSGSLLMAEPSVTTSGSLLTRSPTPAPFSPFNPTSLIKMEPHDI
# HSF1, sequence (Q00613 whole entry): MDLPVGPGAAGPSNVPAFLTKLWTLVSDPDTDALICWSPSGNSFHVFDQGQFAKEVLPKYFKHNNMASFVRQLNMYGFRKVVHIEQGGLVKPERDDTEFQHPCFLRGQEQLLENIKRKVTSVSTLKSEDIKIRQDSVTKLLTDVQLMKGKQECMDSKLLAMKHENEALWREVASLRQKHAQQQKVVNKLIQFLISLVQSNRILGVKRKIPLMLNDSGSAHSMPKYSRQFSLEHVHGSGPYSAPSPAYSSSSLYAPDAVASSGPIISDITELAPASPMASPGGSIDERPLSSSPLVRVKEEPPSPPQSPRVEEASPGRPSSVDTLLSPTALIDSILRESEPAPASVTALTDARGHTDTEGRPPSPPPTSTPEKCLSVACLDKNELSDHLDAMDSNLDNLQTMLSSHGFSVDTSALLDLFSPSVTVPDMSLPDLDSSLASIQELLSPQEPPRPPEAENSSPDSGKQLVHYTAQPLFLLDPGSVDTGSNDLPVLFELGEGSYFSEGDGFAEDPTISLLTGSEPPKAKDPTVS
# ELF1, sequence (P32519 whole entry): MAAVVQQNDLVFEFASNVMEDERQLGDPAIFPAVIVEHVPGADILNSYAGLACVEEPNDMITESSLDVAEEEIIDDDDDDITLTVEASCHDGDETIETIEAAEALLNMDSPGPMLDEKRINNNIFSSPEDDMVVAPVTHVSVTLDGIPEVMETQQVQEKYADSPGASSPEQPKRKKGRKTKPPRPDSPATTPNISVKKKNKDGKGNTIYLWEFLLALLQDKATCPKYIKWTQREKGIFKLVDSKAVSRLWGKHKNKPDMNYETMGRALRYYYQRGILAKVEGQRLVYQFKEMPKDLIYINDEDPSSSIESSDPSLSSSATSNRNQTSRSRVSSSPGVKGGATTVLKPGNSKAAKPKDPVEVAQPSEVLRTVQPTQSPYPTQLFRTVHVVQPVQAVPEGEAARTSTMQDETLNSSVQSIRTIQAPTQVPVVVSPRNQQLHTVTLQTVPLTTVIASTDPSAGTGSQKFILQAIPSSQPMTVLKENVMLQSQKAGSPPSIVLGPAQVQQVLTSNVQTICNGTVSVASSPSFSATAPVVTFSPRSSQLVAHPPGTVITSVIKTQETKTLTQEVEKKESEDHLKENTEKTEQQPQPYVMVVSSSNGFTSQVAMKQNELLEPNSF
Sequence,binding signal (FLI1),binding signal (ELK1),binding signal (GABPA),binding signal (ERG),binding signal (ELF1),binding signal (EHF),binding signal (SPI1),binding signal (SPIB),binding signal (ELK3),binding signal (FEV),binding signal (ETV5),binding signal (HSF1),binding signal (ELF4),binding signal (ELK4),binding signal (ETV2),binding signal (ELF3),binding signal (CRX),binding signal (ETV1)
AAGCTC,"1.22 fold enrichment (6-mer frequency, TF over GST control)","1.22 fold enrichment (6-mer frequency, TF over GST control)","1.25 fold enrichment (6-mer frequency, TF over GST control)","1.17 fold enrichment (6-mer frequency, TF over GST control)","1.2 fold enrichment (6-mer frequency, TF over GST control)","1.15 fold enrichment (6-mer frequency, TF over GST control)","1.12 fold enrichment (6-mer frequency, TF over GST control)","1.11 fold enrichment (6-mer frequency, TF over GST control)","1.09 fold enrichment (6-mer frequency, TF over GST control)","1.14 fold enrichment (6-mer frequency, TF over GST control)","1.16 fold enrichment (6-mer frequency, TF over GST control)","1.42 fold enrichment (6-mer frequency, TF over GST control)","1.21 fold enrichment (6-mer frequency, TF over GST control)","1.2 fold enrichment (6-mer frequency, TF over GST control)","1.15 fold enrichment (6-mer frequency, TF over GST control)","1.2 fold enrichment (6-mer frequency, TF over GST control)","1.68 fold enrichment (6-mer frequency, TF over GST control)","1.22 fold enrichment (6-mer frequency, TF over GST control)"
TTTAGG,"1.05 fold enrichment (6-mer frequency, TF over GST control)","1.12 fold enrichment (6-mer frequency, TF over GST control)","1.11 fold enrichment (6-mer frequency, TF over GST control)","1.08 fold enrichment (6-mer frequency, TF over GST control)",–,"1.06 fold enrichment (6-mer frequency, TF over GST control)","1.08 fold enrichment (6-mer frequency, TF over GST control)","1.15 fold enrichment (6-mer frequency, TF over GST control)","1.07 fold enrichment (6-mer frequency, TF over GST control)","1.09 fold enrichment (6-mer frequency, TF over GST control)","1.06 fold enrichment (6-mer frequency, TF over GST control)","1.25 fold enrichment (6-mer frequency, TF over GST control)","1.05 fold enrichment (6-mer frequency, TF over GST control)","1.11 fold enrichment (6-mer frequency, TF over GST control)","1.09 fold enrichment (6-mer frequency, TF over GST control)","1.09 fold enrichment (6-mer frequency, TF over GST control)","1.5 fold enrichment (6-mer frequency, TF over GST control)","1.13 fold enrichment (6-mer frequency, TF over GST control)"
